Compound activity deposited in PubChem BioAssay by The Scripps Research Institute Molecular Screening Center.
PAFAH2 inh: PAFAH2 (human) inhibition | Q99487 | recombinant PAFAH2, FP-rhodamine activity probe, fluorescence polarization | inhibition, % at 3.39 µM | 340,000 tested, 0.99% active | AID 492956;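 active means inhibition above the mean over all tested compounds plus 3 SD, cut at about 30% in these data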;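 further: inhibitors block probe labeling of enzyme so polarization drops; 0% = enzyme with DMSO and 100% = wells lacking PAFAH2 protein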
pPAFAH FP inh: inhibitors of human plasma PAF acetylhydrolase (pPAFAH) | recombinant pPAFAH, FP-rhodamine probe fluorescence polarization | AID 463082 | inhibition, % at 3.39 µM | 330,000 tested, 1.5% active;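 active means inhibition above the mean inhibition across the screen plus 3 SD, cut at about 25% in these data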;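 further: inhibitors block binding of the rhodamine activity-based probe so polarization drops; 0% = enzyme with DMSO and 100% = wells lacking pPAFAH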
Target sequence (Q13093 whole entry, looked up): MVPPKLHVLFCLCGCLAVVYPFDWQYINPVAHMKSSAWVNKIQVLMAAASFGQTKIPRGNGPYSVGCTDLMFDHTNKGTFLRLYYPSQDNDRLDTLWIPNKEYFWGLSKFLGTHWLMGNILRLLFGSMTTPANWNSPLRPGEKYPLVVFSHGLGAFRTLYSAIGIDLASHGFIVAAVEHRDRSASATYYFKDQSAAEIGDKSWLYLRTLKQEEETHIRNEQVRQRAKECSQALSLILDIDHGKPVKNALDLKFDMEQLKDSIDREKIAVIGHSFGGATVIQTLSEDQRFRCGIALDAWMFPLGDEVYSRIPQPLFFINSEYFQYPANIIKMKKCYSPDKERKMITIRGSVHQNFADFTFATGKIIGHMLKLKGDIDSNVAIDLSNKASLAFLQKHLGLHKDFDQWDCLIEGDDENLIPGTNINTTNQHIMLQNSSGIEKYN
PAFAH1B2 inh: PAFAH1B2 (human) inhibition. P68402. recombinant PAFAH1B2, FP-rhodamine activity probe, fluorescence polarization. inhibition, % at 3.39 µM. 340,000 tested, 1.2% active. AID 492953;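 active means inhibition above the mean of all tested compounds plus 3 SD, cut at about 24% in these data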;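 further: 0% = enzyme with DMSO and 100% = wells lacking PAFAH1B2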
Fam108B inh: blocks mouse Fam108B hydrolase in RBBP9 counter-screen; inhibition, % at 9.51 µM; recombinant Fam108B, FP-Rh probe fluorescence polarization; 300,000 tested, 0.33% active;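 active means inhibition above the screen mean inhibition plus 3 SD, computed separately per campaign, cut at about 18% in these data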;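 further: inhibitors lower polarization as less probe binds the enzyme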
PME-1 inh: PME-1 (human) inhibition; AID 2130; recombinant PME-1, FP-Rh probe fluorescence polarization; 320,000 tested, 0.53% active; inhibition, % at 5.9 µM; Q9Y570;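 active means inhibition above the campaign mean of all compounds plus 3 SD, cut at about 26% in these data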;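 further: competitive labeling of PME-1 active site by serine hydrolase directed probe; 0% = PME-1 with DMSO and 100% = wells lacking PME-1 enzyme; inhibitors block probe labeling so polarization falls and inhibition rises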
PAFAH1B3 FP inh: inhibitors of human PAFAH1B3; recombinant PAFAH1B3, FP-rhodamine probe, fluorescence polarization; Q15102; inhibition, % at 3.39 µM; 340,000 tested, 0.28% active;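 active means inhibition above the screen-wide average of all tested compounds plus 3 SD, cut at about 25% in these data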;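 further: 0% = enzyme with DMSO only and 100% = wells lacking PAFAH1B3 protein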
Target sequence (Q15102 whole entry, looked up): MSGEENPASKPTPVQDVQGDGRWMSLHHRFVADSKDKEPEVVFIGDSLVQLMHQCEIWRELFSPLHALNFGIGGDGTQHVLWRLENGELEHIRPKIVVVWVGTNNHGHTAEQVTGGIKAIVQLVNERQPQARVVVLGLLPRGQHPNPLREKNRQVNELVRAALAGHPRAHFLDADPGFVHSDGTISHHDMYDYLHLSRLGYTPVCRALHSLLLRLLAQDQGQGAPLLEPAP
pPAFAH confirm: confirmation of human plasma PAF acetylhydrolase (pPAFAH) inhibitors; shares compounds with pPAFAH FP inh; AID 463230; recombinant pPAFAH, FP-Rh probe fluorescence polarization; inhibition, % at 3.39 µM; 2,300 tested, 72% active;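 active means mean inhibition of the triplicate above the hit cutoff set for the earlier primary screen, cut at about 25% in these data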;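 further: 0% = enzyme with DMSO and 100% = wells lacking pPAFAH enzyme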
Numbers without * were called inactive; nt = not tested or not shown. An excerpt weighted towards active compounds, which were near 2.8% of everything screened.

SMILES	PAFAH2 inh	pPAFAH FP inh	PAFAH1B2 inh	Fam108B inh	PME-1 inh	PAFAH1B3 FP inh	pPAFAH confirm
Oc1ccc(/C=N/N=C(c2ccccc2)c2ccccc2)c(O)c1O	3.0	58.5*	1.0	12.4	22.3	20.7	82.8*
Cn1c(=O)oc2cc(S(=O)(=O)NCCCN3CCCC3=O)ccc21	3.1	0.8	4.6	-0.9	-1.9	-4.9	nt
Oc1ccc(-c2csc(Nc3ccccn3)n2)cc1O	11.4	40.5*	4.5	3.0	-0.3	21.4	31.8*
O=C(Cc1ccc(Cl)cc1)NNC(=S)NC(=O)c1cccs1	11.5	10.7	20.0	0.4	-2.1	0.1	nt
COP(=O)(OC)c1nc(-c2cccc3ccccc23)oc1NCCc1ccccc1	4.2	38.3*	2.6	2.2	4.3	8.4	31.3*
O=C1NC(=O)C2(CCCCC2)N1	0.7	nt	1.9	nt	nt	4.9	nt
O=C(CCc1ccccc1)NNC(=S)NC(=O)c1ccccc1	3.7	41.1*	10.6	1.3	-2.6	8.7	-7.8
C[C@@H](NC(=O)c1nc[nH]c1C(=O)N[C@@H](CCCCNC(=O)OC(C)(C)C)C(=O)OC(C)(C)C)c1ccccc1	-0.9	35.5*	6.8	-2.0	2.5	8.4	30.2*
CN1CCC(C(=O)C(=O)O)C1=O (configuration not stated)	5.6	nt	-1.9	nt	nt	10.0	nt
Brc1ccc(Nc2nc(-c3cccnc3)cs2)cc1	4.3	6.6	4.3	-1.6	12.7	5.7	nt
Nc1ccc(S(=O)(=O)c2cc(O)c3ccccc3c2O)cc1	20.8	nt	18.8	nt	nt	17.6	nt
CCOc1ccc(-n2ccnc2)nn1	-7.6	45.3*	0.8	0.7	1.0	6.4	3.8
O=C(O)c1ccccc1NS(=O)(=O)c1ccc(NN=Cc2cccc(Cl)c2)c([N+](=O)[O-])c1	21.8	66.1*	15.0	nt	nt	12.3	77.3*
O=C(CNC(=O)c1nc[nH]c1C(=O)NCc1ccccc1)OCc1ccccc1	4.0	34.9*	8.4	-3.3	2.3	14.3	23.8
CN1C(=O)NC(c2ccccc2[N+](=O)[O-])C2=C1CC(C)(C)CC2=O (configuration not stated)	3.5	-1.3	5.0	-6.5	-4.5	4.8	nt
Cc1c(Br)c(=O)oc2c(Br)c(O)ccc12	3.5	1.0	2.2	1.0	-3.1	6.7	nt
COc1ccc(CNc2ncnc3c2[nH]c2cc(OC)c(OC)cc23)cc1	12.4	35.6*	10.8	14.4	2.6	19.4	21.6
CC(C)c1ccc(C(=O)CN2C(=O)NC3(CCc4ccccc43)C2=O)cc1 (configuration not stated)	1.3	-6.7	3.1	nt	nt	2.4	nt
O=C(C1CCCCC1)N1CCc2[nH]c3ccc(F)cc3c2C1	3.8	3.8	5.4	-3.6	-1.1	12.6	nt
CCOC(=O)C1Nc2ccc(C(=O)O)cc2C2C=CCC12 (configuration not stated)	17.8	40.3*	23.7	17.6	-38.9	48.5*	6.9
O=C1CC(=C2c3ccccc3-c3ccccc32)C(=O)N1CCCCN1CCN(c2ccccc2)CC1	4.1	41.1*	-1.1	-1.4	2.3	-4.2	19.3
CSc1ccccc1C(=O)N1CCC(n2nccc2NC(=O)C(C)(C)C)CC1	3.1	5.4	2.2	2.1	0.6	7.7	nt
CC(OC(=O)CNC(=O)c1sc2ccccc2c1Cl)c1ccccc1 (configuration not stated)	-1.0	3.7	-4.5	nt	7.4	4.6	nt
O=C1/C(=C\c2ccco2)CCC/C1=C\c1ccco1	12.4	17.2	-1.6	-1.6	-3.8	-1.6	nt
Cc1cc(C)cc(OCC(=O)N(C)CC(=O)Nc2ccc(N3CCOCC3)cc2)c1	-0.1	nt	0.2	nt	nt	11.6	nt
SMILES	PAFAH2 inh	pPAFAH FP inh	PAFAH1B2 inh	Fam108B inh	PME-1 inh	PAFAH1B3 FP inh	pPAFAH confirm
O=C(O)CCc1ccc(-c2ccc(Cl)cc2)n1Cc1ccco1	15.2	34.9*	13.2	-1.0	2.4	0.5	16.1
O=C(O)CCCC(=O)Nc1ccc(Br)cc1	3.9	-1.4	5.4	0.8	-3.5	7.2	nt
Cc1ccc(-c2cc(-c3ccco3)c(C#N)c(=O)[nH]2)cc1	22.8	34.8*	6.8	3.7	2.6	12.7	21.1
O=S1(=O)c2ccccc2C(CCO)N1Cc1ccccc1 (configuration not stated)	3.5	7.6	3.2	0.7	0.9	-3.8	nt
O=C(NC1CCOC1=O)c1ccccc1 (configuration not stated)	0.3	nt	5.9	nt	nt	19.7	nt
COc1ccc(-c2csc(NS(=O)(=O)c3ccc([N+](=O)[O-])cc3)n2)cc1	11.3	38.2*	2.0	1.8	2.1	5.1	44.7*
CCCC1=Nc2cc(C(=O)NCCCN3CCN(C)CC3)ccc2Sc2ccccc21	-4.4	34.5*	3.2	-3.5	-5.5	5.8	6.0
COc1cccc(OC)c1-c1nn2c(-c3cc(-c4ccccc4)n[nH]3)nnc2s1	42.3*	37.2*	0.4	-13.6	-21.6	-2.0	45.9*
O=C(O)c1ccccc1NS(=O)(=O)c1ccc(NN=Cc2ccc(F)cc2)c([N+](=O)[O-])c1	19.0	58.4*	14.2	nt	nt	13.6	77.5*
CC(CCC(C)C(C)(C)C)[C@@H]1CC[C@H]2C3C[C@H](OS(O)(=S)=S)[C@H]4C[C@H](OS(O)(=S)=S)[C@@H](OS(O)(=S)=S)C[C@]4(C)[C@H]3CC[C@]12C (some centres not stated) (tested in a mixture with another compound)	-33.2	35.5*	-7.0	nt	nt	-18.0	23.4
CCCCC[C@H](O)/C=C/[C@H]1CCC(=O)[C@@H]1CCCCCCC(=O)N1CCCCC1CO (some centres not stated)	-9.3	-1.3	4.7	0.5	-3.0	5.7	nt
Cc1cccc(NC(=O)CSc2nnc(-c3ccco3)c(-c3ccco3)n2)c1C	41.2*	34.6*	12.3	8.8	0.0	5.4	21.5
O=S(=O)(Nc1ccccc1)c1ccc(F)cc1	0.9	12.9	1.6	1.3	1.7	12.0	nt
CCn1c(SCC(=O)Nc2ccc3c(c2)c2ccccc2n3CC)nnc1-c1ccco1	22.4	56.3*	4.1	9.3	9.3	2.0	41.6*
